Test results taken from the supplement of paper PMC10849652.
The full data set covers some 8,800 targets. This sample favours those with a hit. About 0.5% of all pairs of compound and target were hits. Values without a mark were called inactive.

Columns and labels:
Assay in all cases: log2 fold change, soluble protein after heating vs DMSO (PISA); higher = thermal stabilisation; K562 lysate, 10 uM; active = over 0.2 and 3.5 SD of the protein, either way, in both replicates (recomputed)
vemurafenib = compound: CCCS(=O)(=O)Nc1ccc(F)c(C(=O)c2c[nH]c3ncc(-c4ccc(Cl)cc4)cc23)c1F [vemurafenib]
Procedure, shortened: (§1)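 Dounce homogenisation of K562 pellets in PBS pH 7.4 with 1 mM MgCl2 produced a crude extract, used at 1 mg/mL protein. Exposure to 10 μM compound lasted 30 min, and aliquots were then heated for 3 min across 48°C-58°C, pooled and brought to 0.5% NP-40 at 4°C. The supernatant after 21,000xg for 90 min was quantified by TMTpro 16plex LC-MS/MS with channel sums equalised. Duplicate values are given as log-two fold change in thermal stability relative to solvent controls.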

[1] = compound: CCCS(=O)(=O)Nc1ccc(F)c(C(=O)c2c[nH]c3ncc(Cl)cc23)c1F
Procedure, shortened: as §1

barasertib = compound: CCN(CCCOc1ccc2c(Nc3cc(CC(=O)Nc4cccc(F)c4)[nH]n3)ncnc2c1)CCOP(=O)(O)O [barasertib]
Procedure, shortened: as §1

[2] = compound: CC[C@@H]1C(=O)N(C)c2cnc(Nc3ccc(C(=O)NC4CCN(C)CC4)cc3OC)nc2N1C1CCCC1
Procedure, shortened: as §1

volasertib = compound: CC[C@@H]1C(=O)N(C)c2cnc(Nc3ccc(C(=O)N[C@H]4CC[C@H](N5CCN(CC6CC6)CC5)CC4)cc3OC)nc2N1C(C)C [volasertib]
Procedure, shortened: as §1

[3] = compound: CCn1c(C(=O)N(C2CC2)C2CC2)cc2c3c(ncn3C)c(Nc3cc(C)n(C)n3)nc21
Procedure, shortened: as §1

[4] = compound: CCn1cc(-c2ccnc3[nH]c(-c4cccc(CN(C)C)c4)cc23)c(-c2ccc(NC(=O)N(C)C)cc2)n1
Procedure, shortened: as §1

[5] = compound: CN1CCC(CNc2ccc3ncc(-c4cccc(OC(F)(F)F)c4)n3n2)CC1
Procedure, shortened: as §1

saracatinib = compound: CN1CCN(CCOc2cc(OC3CCOCC3)c3c(Nc4c(Cl)ccc5c4OCO5)ncnc3c2)CC1 [saracatinib]
Procedure, shortened: as §1

alvocidib = compound: CN1CC[C@H](c2c(O)cc(O)c3c(=O)cc(-c4ccccc4Cl)oc23)[C@H](O)C1 [alvocidib]
Procedure, shortened: as §1

Tubastatin A = compound: CN1CCc2c(c3ccccc3n2Cc2ccc(C(=O)NO)cc2)C1 [Tubastatin A]
Procedure, shortened: as §1

[6] = compound: CNC(=O)C1=CC=CC=C1NC2=NC(=NC=C2Cl)NC3=C(C=C(C=C3)N4CCOCC4)OC
Procedure, shortened: as §1

defactinib = compound: CNC(=O)c1ccc(Nc2ncc(C(F)(F)F)c(NCc3nccnc3N(C)S(C)(=O)=O)n2)cc1 [defactinib]
Procedure, shortened: as §1

[7] = compound: CNc1nc(-c2ccc3c(N)n[nH]c3c2)cc(N2C[C@@H](C(=O)NC3CCCCC3)CC[C@H]2C)n1
Procedure, shortened: as §1

encorafenib = compound: COC(=O)N[C@@H](C)CNc1nccc(-c2cn(C(C)C)nc2-c2cc(Cl)cc(NS(C)(=O)=O)c2F)n1 [encorafenib]
Procedure, shortened: as §1

[8] = compound: COC(=O)[C@H](CCSC)NC(=O)C1=C(C=C(C=C1)NC[C@H](CS)N)C2=CC=CC=C2
Procedure, shortened: as §1

[9] = compound: COc1cc2nc(-c3cc(F)ccc3O)nc(N[C@@H]3CNC[C@H]3C(C)(C)O)c2cc1OC
Procedure, shortened: as §1

sotrastaurin = compound: CN1CCN(c2nc(C3=C(c4c[nH]c5ccccc45)C(=O)NC3=O)c3ccccc3n2)CC1 [sotrastaurin]
Procedure, shortened: as §1

alisertib = compound: COc1cc(Nc2ncc3c(n2)-c2ccc(Cl)cc2C(c2c(F)cccc2OC)=NC3)ccc1C(=O)O [alisertib]
Procedure, shortened: as §1

gefitinib = compound: COc1cc2ncnc(Nc3ccc(F)c(Cl)c3)c2cc1OCCCN1CCOCC1 [gefitinib]
Procedure, shortened: as §1

UniProt O95466, sequence (O95466 whole entry, looked up): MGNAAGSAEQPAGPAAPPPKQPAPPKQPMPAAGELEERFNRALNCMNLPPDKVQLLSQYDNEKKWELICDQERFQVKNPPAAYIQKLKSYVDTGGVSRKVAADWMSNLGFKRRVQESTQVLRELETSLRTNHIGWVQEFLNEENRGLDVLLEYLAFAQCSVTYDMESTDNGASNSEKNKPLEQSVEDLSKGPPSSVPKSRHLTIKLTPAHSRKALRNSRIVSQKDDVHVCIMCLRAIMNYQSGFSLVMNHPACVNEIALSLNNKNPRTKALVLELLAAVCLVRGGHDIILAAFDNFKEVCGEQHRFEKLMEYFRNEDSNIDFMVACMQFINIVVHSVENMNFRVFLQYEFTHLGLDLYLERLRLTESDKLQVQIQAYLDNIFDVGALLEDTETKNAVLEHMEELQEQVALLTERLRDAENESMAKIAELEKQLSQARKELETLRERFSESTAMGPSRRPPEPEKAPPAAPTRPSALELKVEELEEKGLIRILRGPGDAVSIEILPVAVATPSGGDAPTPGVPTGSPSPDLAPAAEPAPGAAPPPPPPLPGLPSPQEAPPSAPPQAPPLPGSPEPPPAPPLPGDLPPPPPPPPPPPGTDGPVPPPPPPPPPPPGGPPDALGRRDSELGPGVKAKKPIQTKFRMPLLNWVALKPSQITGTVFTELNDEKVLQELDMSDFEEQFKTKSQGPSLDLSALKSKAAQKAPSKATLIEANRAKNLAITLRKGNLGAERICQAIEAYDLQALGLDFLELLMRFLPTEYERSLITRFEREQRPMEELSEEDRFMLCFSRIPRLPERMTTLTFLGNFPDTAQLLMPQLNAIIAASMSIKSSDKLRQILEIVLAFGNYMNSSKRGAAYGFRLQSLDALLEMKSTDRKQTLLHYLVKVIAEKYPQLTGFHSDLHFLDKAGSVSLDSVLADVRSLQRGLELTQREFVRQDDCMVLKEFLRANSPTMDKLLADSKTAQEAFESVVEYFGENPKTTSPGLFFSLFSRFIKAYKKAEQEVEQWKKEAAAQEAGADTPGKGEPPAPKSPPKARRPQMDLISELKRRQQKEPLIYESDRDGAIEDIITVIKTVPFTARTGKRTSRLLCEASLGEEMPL
UniProt Q9GZT9, sequence (Q9GZT9 whole entry, looked up): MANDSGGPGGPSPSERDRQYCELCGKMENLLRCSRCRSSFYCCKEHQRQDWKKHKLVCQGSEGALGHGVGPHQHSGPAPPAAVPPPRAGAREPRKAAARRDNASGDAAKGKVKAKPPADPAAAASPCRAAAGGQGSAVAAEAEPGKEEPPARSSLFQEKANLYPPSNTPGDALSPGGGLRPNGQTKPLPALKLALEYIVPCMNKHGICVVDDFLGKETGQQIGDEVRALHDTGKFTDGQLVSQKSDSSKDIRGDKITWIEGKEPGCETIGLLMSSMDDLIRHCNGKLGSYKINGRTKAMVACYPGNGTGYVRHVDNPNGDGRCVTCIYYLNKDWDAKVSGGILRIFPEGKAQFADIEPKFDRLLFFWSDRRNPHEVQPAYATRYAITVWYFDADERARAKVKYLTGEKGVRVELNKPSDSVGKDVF
UniProt P34913, sequence (P34913 whole entry, looked up): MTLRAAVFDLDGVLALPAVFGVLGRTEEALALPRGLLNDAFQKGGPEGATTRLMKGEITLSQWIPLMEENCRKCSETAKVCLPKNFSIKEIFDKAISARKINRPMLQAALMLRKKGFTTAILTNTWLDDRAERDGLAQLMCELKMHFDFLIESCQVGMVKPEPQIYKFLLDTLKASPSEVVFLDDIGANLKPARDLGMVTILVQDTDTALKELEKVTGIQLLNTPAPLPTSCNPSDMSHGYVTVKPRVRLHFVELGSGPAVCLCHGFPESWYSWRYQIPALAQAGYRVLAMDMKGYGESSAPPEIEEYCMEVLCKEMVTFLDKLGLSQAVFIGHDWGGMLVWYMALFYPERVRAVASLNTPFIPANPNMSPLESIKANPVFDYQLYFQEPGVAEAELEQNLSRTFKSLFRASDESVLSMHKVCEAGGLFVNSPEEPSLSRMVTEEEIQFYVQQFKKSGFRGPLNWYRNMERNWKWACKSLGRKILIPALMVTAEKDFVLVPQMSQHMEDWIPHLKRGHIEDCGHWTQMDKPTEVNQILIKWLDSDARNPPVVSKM
UniProt Q14C86, sequence (Q14C86 whole entry, looked up): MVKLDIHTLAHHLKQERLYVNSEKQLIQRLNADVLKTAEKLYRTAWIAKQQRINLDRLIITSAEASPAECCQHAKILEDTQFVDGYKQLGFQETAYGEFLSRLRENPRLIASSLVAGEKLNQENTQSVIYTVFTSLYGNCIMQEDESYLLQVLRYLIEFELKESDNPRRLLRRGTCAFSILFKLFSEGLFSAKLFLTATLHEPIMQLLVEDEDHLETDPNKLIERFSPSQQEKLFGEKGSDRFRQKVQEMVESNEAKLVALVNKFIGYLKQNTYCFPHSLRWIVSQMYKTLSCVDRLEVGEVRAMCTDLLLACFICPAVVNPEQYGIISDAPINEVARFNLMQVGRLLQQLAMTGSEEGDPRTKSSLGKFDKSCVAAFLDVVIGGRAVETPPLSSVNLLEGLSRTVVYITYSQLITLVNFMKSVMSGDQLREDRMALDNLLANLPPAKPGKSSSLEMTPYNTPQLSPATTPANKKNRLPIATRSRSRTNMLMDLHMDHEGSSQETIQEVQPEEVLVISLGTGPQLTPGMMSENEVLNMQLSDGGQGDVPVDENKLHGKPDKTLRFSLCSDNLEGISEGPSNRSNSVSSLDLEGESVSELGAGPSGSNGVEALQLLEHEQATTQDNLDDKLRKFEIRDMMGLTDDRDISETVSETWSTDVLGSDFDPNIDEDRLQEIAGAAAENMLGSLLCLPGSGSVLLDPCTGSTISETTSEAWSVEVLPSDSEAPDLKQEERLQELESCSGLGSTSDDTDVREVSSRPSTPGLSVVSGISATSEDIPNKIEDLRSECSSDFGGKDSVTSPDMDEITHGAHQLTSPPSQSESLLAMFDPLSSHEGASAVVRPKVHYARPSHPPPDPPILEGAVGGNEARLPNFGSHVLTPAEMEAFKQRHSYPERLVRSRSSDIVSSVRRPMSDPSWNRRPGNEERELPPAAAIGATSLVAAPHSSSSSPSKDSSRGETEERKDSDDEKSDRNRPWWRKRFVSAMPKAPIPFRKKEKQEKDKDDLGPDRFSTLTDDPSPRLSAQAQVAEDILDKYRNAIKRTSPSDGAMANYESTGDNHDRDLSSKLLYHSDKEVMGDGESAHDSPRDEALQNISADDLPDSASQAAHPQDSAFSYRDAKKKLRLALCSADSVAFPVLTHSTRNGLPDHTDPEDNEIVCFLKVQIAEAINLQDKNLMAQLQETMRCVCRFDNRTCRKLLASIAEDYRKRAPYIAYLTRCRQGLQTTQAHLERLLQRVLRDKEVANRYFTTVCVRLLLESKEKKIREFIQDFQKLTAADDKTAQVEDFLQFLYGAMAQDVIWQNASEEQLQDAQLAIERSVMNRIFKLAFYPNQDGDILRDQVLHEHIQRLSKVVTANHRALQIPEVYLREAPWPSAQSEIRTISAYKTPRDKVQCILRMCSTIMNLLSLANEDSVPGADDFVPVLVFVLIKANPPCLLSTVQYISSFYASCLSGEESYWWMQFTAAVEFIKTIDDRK
UniProt Q9NPA0, sequence (Q9NPA0 whole entry, looked up): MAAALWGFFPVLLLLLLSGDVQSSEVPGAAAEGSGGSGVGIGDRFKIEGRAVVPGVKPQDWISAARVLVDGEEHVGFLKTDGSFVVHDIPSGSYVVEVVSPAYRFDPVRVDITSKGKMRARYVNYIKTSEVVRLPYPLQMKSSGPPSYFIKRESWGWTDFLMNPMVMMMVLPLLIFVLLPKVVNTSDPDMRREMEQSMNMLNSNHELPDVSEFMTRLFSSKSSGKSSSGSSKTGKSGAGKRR

Target	log2 fold change (vemurafenib)	log2 fold change [1]	log2 fold change (barasertib)	log2 fold change [2]	log2 fold change (volasertib)	log2 fold change [3]	log2 fold change [4]	log2 fold change [5]	log2 fold change (saracatinib)	log2 fold change (alvocidib)	log2 fold change (Tubastatin A)	log2 fold change [6]	log2 fold change (defactinib)	log2 fold change [7]	log2 fold change (encorafenib)	log2 fold change [8]	log2 fold change [9]	log2 fold change (sotrastaurin)	log2 fold change (alisertib)	log2 fold change (gefitinib)
FLT4 (UniProt P35916)	-0.069	-0.046	-0.036	-0.031	-0.042	0.135	0.018	0.08	-0.036	-0.086	-0.001	-0.428 (active)	0.004	-0.081	-0.129	0.053	0.031			
GAPVD1 isoform 6 (UniProt Q14C86)	0.011	0.006	0.01	-0.077	-0.036	0.027	0.046	-0.083	0.014	0.01	-0.112	0.015	0.018	-0.04	0.014	0.097	-0.017	0.012	0.005	-0.012
EPHX2 (UniProt P34913)	-0.026	-0.01	-0.026	0.016	0.041	-0.004	-0.044	0.119	-0.018	-0.018	0.183	-0.023	-0.002	0.123	-0.02	-0.058	-0.007	0.06	-0.045	-0.002
EGLN1 (UniProt Q9GZT9)	-0.052	-0.041	-0.025	-0.078	-0.076	0.007	0.019	-0.001	0.029	-0.017	-0.088	0.025	0.033	-0.026	0	0.091	0.022	0.034	0.009	-0.003
GCN1 (UniProt Q92616)	0.025	0.004	0.061	-0.107	-0.084	0.082	-0.05	-0.07	0.015	0.036	-0.181	0.001	0.037	-0.023	0.014	0.147	0.006	-0.006	0.023	-0.004
FMNL1 isoform 3 (UniProt O95466)	0.022	-0.008	-0.002	0.028	-0.088	-0.035	0.026	-0.032	0.007	0.011	-0.053	0.015	0.021	0.015	0.093	0.018	0.044	-0.006	0.029	-0.061
GAA (UniProt P10253)	0.068	-0.101	-0.063	-0.006	0.015	-0.021	0.122	0.027		-0.006	0.098	-0.047	-0.513 (active)		0.097	-0.15	0.089	-0.039	-0.117	-0.043
EMC7 (UniProt Q9NPA0)	0.034	0.004	-0.006	0.034	0	-0.023	-0.37 (active)	0.125	0.005	-0.146	0.039	-0.037	0.02	-0.008	0.026	-0.058	0.017	0.026	0.001	-0.043
